The campaign covered roughly 310,000 compounds. About 1,000 (0.32%) were called active. These entries were drawn from the full list. Potency and affinity values are given separately. Values without a mark were called inactive. No rule for the calls is given here.
Assay: PhoP regulon inhibitors, Salmonella typhi PhoP promoter GFP reporter, confirmatory (AID 1850);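 also: 0% = induced wells with vehicle and 100% = uninduced wells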
Settings: fluorescence, 4 h, at 50 µM, stronger effect = higher value

| SMILES | inhibition |
| --- | --- |
| CN(C)S(=O)(=O)c1cccc(NC(=O)COc2ccc(C(=O)c3ccccc3)cc2)c1 | -35.4% |
| COc1ccc(CCn2c(-n3nc(C)cc3C)nc3c2c(=O)[nH]c(=O)n3C)cc1 | 0.46% |
| O=C(NCC(=O)N1CCCCC1)c1ccc(Br)o1 | 20.3% |
| N#C/C(=N\Nc1ccc(S(=O)(=O)N2CCOCC2)cc1)C(N)=S | 6.96% |
| O=C(Nc1ccc(SC(F)F)cc1)C1CC(=O)N(Cc2ccccc2)C1 (stereo not given) | 17.5% |
| OCC1(Cc2ccc(Cl)cc2)CCN(Cc2ccc(F)c(F)c2)CC1 | 1.77% |
| CCn1c(=O)n(CC)c2cc(NC(=O)c3ccccc3Cl)ccc21 | -4.48% |
| C/C(CC(=O)Nc1ccc2c(c1)OCO2)=N\NC(=O)OC(C)(C)C | 1.68% |
| Cc1ccc(C(=O)Nc2cccc(NC(=O)c3cccs3)c2)c(C)c1 | -6.14% |
| Cc1cc(C)c(S(=O)(=O)NCCCn2ccnc2)c(C)c1 | -3.5% |
| CCCCCCCCCCCCCCCC[n+]1cccc2ccccc21 | -4.68% |
| CCCCC[n+]1cccc2c3ccccc3ccc21 | 0.18% |
| O=C(C[n+]1cc(-c2ccc(F)cc2)n2c1CCC2)N1c2ccccc2Sc2ccccc21 | -2.79% |
| COc1ccc(-c2c[n+](CC(=O)N3c4ccccc4Sc4ccccc43)c3n2CCC3)cc1 | 18.6% |
| O=C(C[n+]1cc(-c2ccccc2)n2c1CCC2)N1c2ccccc2Sc2ccccc21 | 13.9% |
| Cc1ccc(-c2c[n+](CC(=O)N3c4ccccc4Sc4ccccc43)c3n2CCC3)cc1 | 6.09% |
| CC/C(=N\NC(=O)c1ccncc1)C12CC3CC(CC(C3)C1)C2 | 8.69% |
| CCOC(=O)N1CCC(=NNC(=O)COc2ccc(C#N)cc2)CC1 | -4.18% |
| COc1ccc(OC)c(CCNC(=O)c2sc3nc4n(c(=O)c3c2C)CCC4)c1 | 4.26% |
| Cc1occc1C(=O)N/N=C/c1ccc(Br)s1 | 1.4% |
| Cc1ccc(/C=N/NC(=O)c2ccoc2C)s1 | 0.98% |
| CC(/C=N\NC(=O)CN1CCN(S(=O)(=O)c2ccc(C)cc2)CC1)=C\c1ccccc1 | -12% |
| CCOC(=O)[C@H]1[C@H]2COc3ccccc3[C@@H]2N2C(=O)c3ccccc3NC(=O)[C@@]12C | -4.39% |
| CCCOc1ccc(-c2nc(N3CCN(C)CC3)c3ccccc3n2)cc1 | 9.86% |

| SMILES | inhibition |
| --- | --- |
| O=C(NC(c1ccccc1)c1cc(Cl)c2cccnc2c1O)c1cccnc1 (stereo not given) | -1.98% |
| O=C(O)COc1ccccc1C(Nc1ccccn1)c1cc(Cl)c2cccnc2c1O (stereo not given) | -6.17% |
| CC(=O)c1ccc(OCC(O)CN2CCN(CCO)CC2)cc1 (stereo not given) | -2.27% |
| O=C(COC(=O)CCCN1C(=O)c2cccc3cccc(c23)C1=O)Nc1cccc(C(F)(F)F)c1 | -5.09% |
| CCOc1ccc(OCCNC2CCCC2)cc1 | 6.72% |
| Cc1ccc(OCCCNC2CCCC2)cc1 | 2.57% |
| O=C(Oc1c(CN2CCOCC2)cc(Cl)c2cccnc12)c1cccs1 | -0.05% |
| O=C(Oc1c(CN2CCOCC2)cc(Cl)c2cccnc12)c1ccccc1Cl | 4.13% |
| COCc1cc(CN2CCCC2)c(O)c2ncccc12 | -3.73% |
| Oc1c(CN2CCN(c3ccccc3)CC2)cc(Br)c2cccnc12 | -1.71% |
| O=C(Nc1ccc(-c2nc3cccnc3s2)cc1)c1cccnc1Cl | 16.9% |
| CC(=O)Nc1ccc(S(=O)(=O)N2CCN(c3cc(C)nc4ncnn34)CC2)cc1 | -16.9% |
| CC(=O)Nc1cccc(NC(=S)Nc2ccc(F)cc2F)c1 | 4.43% |
| O=C(Nc1ccccc1)Nc1ccc(F)cc1F | -5.6% |
| CCOc1ccc2nc(N(CCCN(C)C)C(=O)c3ccc4c(c3)CCCC4)sc2c1 | 2.97% |
| CN(C)CCCN(C(=O)c1sc2ccccc2c1Cl)c1nc2ccc(F)cc2s1 | -7.99% |
| CN(C)CCCN(C(=O)c1ccc2c(c1)CCCC2)c1nc2ccc(F)cc2s1 | 16.4% |
| CN(C)CCN(C(=O)C1=COCCO1)c1nc2ccc(F)cc2s1 | -3.62% |
| CN(C)CCCN(C(=O)C1=COCCO1)c1nc2ccc(Br)cc2s1 | -8.06% |
| Cc1cccc2sc(N(CCCN(C)C)C(=O)c3sc4ccccc4c3Cl)nc12 | -4.13% |
| Cc1ccc(C(=O)N(CCCN(C)C)c2nc3ccc(Cl)cc3s2)cc1C | 9.54% |
| CCN(CC)CCN(C(=O)c1ccc2c(c1)CCCC2)c1nc2ccc(C)cc2s1 | -8.88% |
| Cc1cccc(Cl)c1OCCN1CCCC1 | -6.23% |
| O=C(NCCN1CCOCC1)/C(=C/c1ccc(Cl)cc1)NC(=O)c1ccccc1 | 0.05% |

| SMILES | inhibition |
| --- | --- |
| COc1cc(CCC(=O)OCC(=O)Nc2ccc(C)cc2Cl)cc(OC)c1OC | -0.48% |
| Cc1ccc(S(=O)(=O)Nc2nncs2)cc1 | -8.26% |
| CC(CCN1CCN=C1Nc1ccccc1)c1ccccc1 (stereo not given) | 0.31% |
| COc1ccccc1CNC(=O)CCC(=O)N1C[C@H]2C[C@@H](C1)c1cccc(=O)n1C2 | 0.48% |
| CCOCC(=O)Nc1nnc(SCCOC)s1 | -8.99% |
| CC(=O)NC(CC(=O)c1ccc([N+](=O)[O-])cc1)C(Cl)(Cl)Cl (stereo not given) | -10.7% |
| O=C(CC(n1cncn1)C(Cl)(Cl)Cl)c1ccc([N+](=O)[O-])cc1 (stereo not given) | -2.18% |
| O=C(CSC1=NC(=O)C(c2ccccc2)C(=O)N1)Nc1ccccc1[N+](=O)[O-] (stereo not given) | 0.46% |
| Cc1ccccc1-n1ncc2c1CC(C)(C)CC2NC(=O)C1CCC1 (stereo not given) | 6.32% |
| N/C(=N\OC(=O)c1ccc(Cl)cc1)c1cccnc1 | 8.82% |
| N/C(=N\OC(=O)COc1ccc2ccccc2c1)c1cccnc1 | -4.96% |
| N/C(=N\OS(=O)(=O)c1ccc2ccccc2c1)c1ccncc1 | 9.71% |
| N/C(=N\OC(=O)c1ccccc1)c1cccnc1 | -1.82% |
| N/C(=N\OS(=O)(=O)c1ccccc1)c1ccncc1 | 6.44% |
| N/C(=N\OS(=O)(=O)c1ccc(Cl)cc1)c1ccncc1 | -3.25% |
| O=C(COC(=O)c1ccc([N+](=O)[O-])o1)Nc1cccc(S(=O)(=O)N2CCCCC2)c1 | 9.11% |
| CC(=O)N(C)c1ccc(NS(=O)(=O)c2cc(Cl)ccc2Cl)cc1 | -11.6% |
| CCOC(=O)C1C(=O)C=C(c2cccs2)CC1c1ccccc1C (stereo not given) | -6.96% |
| CCCCOc1ccc(C(=O)N2CC(C)OC(C)C2)cc1 (stereo not given) | -8.56% |
| CC1CN(C)C(C)CC1OC(=O)C(c1ccccc1)c1ccccc1 (stereo not given) | -11.9% |
| Cc1ccc(N2OC3C(=O)NC(=O)C3C2c2ccco2)cc1 (stereo not given) | -16% |
| COc1ccc(NCc2nn(CC(=O)c3ccc(Br)cc3)c3[n+]2CCCCC3)cc1 | 8.75% |
| COc1ccc(C(=O)Cn2nc(CNc3ccc(Br)cc3)[n+]3c2CCCCC3)cc1 | 1.1% |
| O=C(Cn1nc(CNc2ccc(Cl)cc2)[n+]2c1CCCCC2)c1ccccc1 | -5.48% |

| SMILES | inhibition |
| --- | --- |
| Cc1ccc(C(C)C)c(OCc2nn(CC(=O)c3ccc(Cl)cc3)c3[n+]2CCCCC3)c1 | -26.5% |
| COC(=O)CNC(c1ccccc1)c1cc(Cl)ccc1NC(=O)c1cccc(Cl)c1 (stereo not given) | -1.38% |
| CCCCOc1ccc(Cc2cnc(N)nc2N)cc1 | -18.3% |
| COCc1cnc(C)nc1N | -2.28% |
| COc1ccccc1OCc1nc2ccccc2n1C | -1.73% |
| O=C(NNC(=O)C(c1ccccc1)c1ccccc1)c1cccs1 | -3.78% |
| CN1CCN(c2ccc(NC(=O)c3ccc(Br)o3)cc2)CC1 | -0.39% |
| CN1CCN(c2ccc(NC(=O)c3ccc(-c4ccc(Cl)cc4)o3)cc2)CC1 | 14.7% |
| Cc1ccc(NC(=O)CSc2nnc(CNC(=O)c3ccco3)o2)cc1Cl | -4.93% |
| CCCCC(=O)NC(=S)NNC(=O)CCc1ccccc1 | -4.48% |
| CCCCC(=O)NC(=S)NNC(=O)CC#N | 15.9% |
| CCCCCC(=O)NNC(=S)NC(=O)c1ccc([N+](=O)[O-])cc1 | -13% |
| CCCCCC(=O)NC(=S)NC1C2CC3CC(C2)CC1C3 (stereo not given) | 14.6% |
| CCCCC(=O)NNC(=S)NC(=O)C(c1ccccc1)c1ccccc1 | -0.63% |
| CCCCC(=O)NNC(=S)NC(=O)c1ccc(C)cc1 | 12.1% |
| CCCCCCCC(=O)NNC(=O)CCC(=O)O | -4.06% |
| CCCCC(=O)NC(=S)Nc1cccc(NC(=O)CC)c1 | -1.01% |
| O=C(CNc1cccc(S(=O)(=O)N2CCOCC2)c1)N1CCc2ccccc21 | -12.4% |
| Cc1cc(-n2c(=S)sc3c(=O)n(-c4ccc(F)cc4)c(SCC(=O)O)nc32)ccc1Cl | 2.23% |
| CN(c1ccccc1)S(=O)(=O)c1ccc(NC(=O)c2ccc(F)cc2)cc1 | -3.04% |
| Cc1cc(OCC(=O)Nc2ccc(OCc3ccccc3)cc2)nc(C(C)C)n1 | -4.55% |
| O=C(CCn1cnc(-c2ccccc2)c1-c1ccccc1)N/N=C/c1ccccc1O | -2.92% |
| COc1cccc(-c2ccc(SCC(=O)NC3CCCC3)nn2)c1 | -7.47% |

From PubChem BioAssay AID1850 (Southern Research Specialized Biocontainment Screening …, 2009)
